From PubChem BioAssay (NCATS)
Results filed as inconclusive are left out. Activity calls are given as the source filed them. Calls come from the whole dose curve; as a rule, active = well fitted curve in the direction sought with a large enough effect; inconclusive = small, poorly fitted or top-dose-only effect, or another doubt; inactive = no such curve, though single readings can be large; an effect the other way counts as inactive or inconclusive.

Tests used:
[1] = qHTS for compounds that reverse cellular toxicity of Amyloid beta (A-beta) peptide in yeast: LOPAC Validation Assay (AID 720559);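 note: plate controls were DMSO for no effect and equimolar ferric chloride plus clioquinol rescue for full effect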
Summary of the method: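 Yeast cells expressing toxic A-beta were combined with pinned compounds in growth medium and incubated 48 hr at 30 C. Growth was read as absorbance at 600 nm and normalized to DMSO and to an equimolar FeCl3/clioquinol positive control.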

[2] = qHTS for Activators of Parkin Expression: LOPAC Validation Assay (NLuc Reporter) (AID 720572;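 note: 0% = DMSO and 100% = positive control compound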)
Summary of the method: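 Neuronal line stably carrying a FLuc/NLuc coincidence reporter under the Parkin promoter, seeded 24 h, then dosed in 7-point series for 24 h at 37 C. NLuc luminescence read after FLuc; normalized to DMSO and positive control (100%).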

[3] = target: T1, Hexokinase-4 (Homo sapiens) + Glucokinase regulatory protein (Homo sapiens) (UniProt P35557+Q14397); experiment: qHTS assay for inhibitors of recombinant human GCK-GKRP interaction: Diaphorase-coupled assay (AID 743205)
Summary of the method: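 GST-GCK (10 nM) with FLAG-GKRP (10 nM), 5 mM glucose and 0.4 mM ATP in pH 7.6 Hepes; compounds preincubated 20 min with substrate. G6PDH/diaphorase coupling converts resazurin to resorufin, read kinetically (ex 525/em 590 nm) for 30 min.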

[4] = target: T1, Hexokinase-4 (Homo sapiens) + Glucokinase regulatory protein (Homo sapiens); experiment: qHTS assay for inhibitors of recombinant human GCK-GKRP interaction: ADP-Glo assay (AID 743206);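 note: plate controls were DMSO plus enzyme for no effect and no enzyme for full effect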
Summary of the method: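 GST-GCK and FLAG-GKRP (15 nM each in the dispensed mix, with 2 uM S6P) react with 0.4 mM ATP and 5 mM glucose (final) in Hepes pH 7.6 for 60 min at room temperature. ADP is measured by ADP-Glo luminescence.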

[5] = target: T1, Hexokinase-4 (Homo sapiens) + Glucokinase regulatory protein (Homo sapiens); experiment: qHTS assay for inhibitors of recombinant human GCK-GKRP interaction: HTRF assay (AID 743207);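 note: 0% = DMSO with GCK present and -100% = DMSO wells lacking GCK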
Summary of the method: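 GST-GCK and FLAG-GKRP (5 nM each) were combined with 2 uM S6P in pH 7.1 Hepes/MgCl2/KCl/DTT buffer, then compound and anti-FLAG XL665/anti-GST K antibodies were added. After 60 min at room temperature, HTRF 665/615 nm emission was read.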

[6] = qHTS Assay for Identifying Gametocytocidal Compounds (AID 743244);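 note: % is set by controls: 0 for no effect and ±100 for the full control effect; actives lower the fluorescent signal which means gametocytes are killed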; conditions: P. falciparum 3D7 stage III-V gametocytes, alamarBlue, 72 h; max response: stronger effect = lower value
Summary of the method: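 Compounds are pinned into medium, gametocytes (stage III–V, 3D7, 20,000 cells/well) added, and plates held 72 h at 37 °C in 5% CO2. AlamarBlue follows for 24 h before fluorescence reading.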

[7] = qHTS for Activators of Parkin Expression: LOPAC Validation Assay (FLuc Reporter) (AID 720573;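 note: 0% = DMSO and 100% = positive control compounds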)
Summary of the method: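 Neuronal cell line stably carrying FLuc/NLuc coincidence reporter under Parkin promoter; cells plated 24 h, then compounds added in 7-point dose response for 24 h at 37 C. FLuc luminescence read; normalized to DMSO and positive control (100%).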

T1 sequence (P35557 whole entry, looked up): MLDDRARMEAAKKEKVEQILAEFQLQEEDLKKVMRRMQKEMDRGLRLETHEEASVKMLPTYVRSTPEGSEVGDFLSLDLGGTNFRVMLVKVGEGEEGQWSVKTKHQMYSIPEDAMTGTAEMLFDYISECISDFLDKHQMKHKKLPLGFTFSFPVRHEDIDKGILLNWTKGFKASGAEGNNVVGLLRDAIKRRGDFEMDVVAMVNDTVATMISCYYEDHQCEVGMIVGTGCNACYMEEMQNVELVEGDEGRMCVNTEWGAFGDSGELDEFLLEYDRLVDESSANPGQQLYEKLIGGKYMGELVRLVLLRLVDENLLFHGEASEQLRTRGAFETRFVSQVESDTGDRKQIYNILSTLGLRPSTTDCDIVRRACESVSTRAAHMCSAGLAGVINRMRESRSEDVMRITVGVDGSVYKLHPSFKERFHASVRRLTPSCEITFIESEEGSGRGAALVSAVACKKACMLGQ
T1 sequence (Q14397 whole entry, looked up): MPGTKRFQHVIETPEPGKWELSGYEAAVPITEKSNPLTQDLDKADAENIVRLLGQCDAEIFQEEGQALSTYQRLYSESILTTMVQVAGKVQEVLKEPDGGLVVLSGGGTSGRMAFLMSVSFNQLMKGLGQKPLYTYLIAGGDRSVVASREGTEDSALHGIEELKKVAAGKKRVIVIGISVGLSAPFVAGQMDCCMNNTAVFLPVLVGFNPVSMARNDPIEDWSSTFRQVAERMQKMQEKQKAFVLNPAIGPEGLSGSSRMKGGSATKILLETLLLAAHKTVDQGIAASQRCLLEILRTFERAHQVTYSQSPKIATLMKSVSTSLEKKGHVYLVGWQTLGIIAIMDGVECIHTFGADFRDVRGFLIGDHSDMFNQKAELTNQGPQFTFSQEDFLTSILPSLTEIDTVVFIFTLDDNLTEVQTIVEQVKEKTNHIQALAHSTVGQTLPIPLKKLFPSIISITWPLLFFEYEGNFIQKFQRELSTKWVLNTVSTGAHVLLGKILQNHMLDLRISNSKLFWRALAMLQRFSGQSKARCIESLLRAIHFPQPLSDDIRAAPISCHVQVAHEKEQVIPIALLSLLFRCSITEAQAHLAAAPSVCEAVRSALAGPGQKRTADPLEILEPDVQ

O=c1[nH]c2cc(Cl)ccc2c(O)c1-c1ccc(Oc2ccccc2)cc1
inactive: outcome [1] | Potency [2] | Potency [3] | Potency [4] | Potency [5] | max response [6] 17.9%

NC1(C(=O)O)CCCCC1
inactive: outcome [1] | Potency [2] | Potency [3] | Potency [4] | Potency [5] | max response [6] 26.2%

NC(N)=NC(N)=Nc1cccc(Cl)c1
inactive: outcome [1] | Potency [2] | Potency [3] | Potency [4] | max response [6] 35.4%

c1ccc2c(c1)CC(N1CCN(c3cccc4c3OCCO4)CC1)C2
inactive: outcome [1] | Potency [2] | Potency [7] | Potency [3] | Potency [4] | max response [6] 9.97%

[Li+]
inactive: outcome [1] | Potency [2] | Potency [7] | Potency [3] | Potency [5] | max response [6] 24.7%

Oc1cc(O)c2c(c1)O[C@H](c1ccc(O)c(O)c1)[C@@H](O)C2
inactive: outcome [1] | Potency [2] | Potency [3] | Potency [4] | Potency [5] | max response [6] -4.64%

O=C1OC(=O)C2C3CCC(O3)C12 (stereo not drawn)
inactive: outcome [1] | Potency [2] | Potency [3] | Potency [4] | Potency [5] | max response [6] 26.3%

O=C(O)c1cccnc1C(=O)O
inactive: Potency [2] | Potency [7] | Potency [3] | Potency [4] | Potency [5] | max response [6] 4.44%

Nn1nnc2ccccc21
inactive: Potency [2] | Potency [7] | Potency [3] | max response [6] 16.9%

COc1ccc(C(=O)NCc2cccnc2)cc1C(=O)NCc1cccnc1
inactive: outcome [1] | Potency [2] | Potency [7] | Potency [3] | Potency [5] | max response [6] 22.9%

O=c1cc(-c2ccccc2)[nH]c2nc(Cl)ccc12
inactive: outcome [1] | Potency [2] | Potency [3] | Potency [4] | max response [6] -6.09%

N=C(N)c1ccccc1
inactive: outcome [1] | Potency [2] | Potency [3] | Potency [4] | Potency [5] | max response [6] 17.2%

Cc1nc(N=Nc2cc(S(=O)(=O)O)c3cc([N+](=O)[O-])cc(S(=O)(=O)O)c3c2)c(COP(=O)(O)O)c(C=O)c1O
inactive: outcome [1] | Potency [2] | Potency [3] | Potency [4] | max response [6] -2.01%

C=C(C)C1CC=C(C(=O)O)CC1 (stereo not drawn)
inactive: Potency [2] | Potency [7] | Potency [3] | Potency [4] | Potency [5] | max response [6] 19.6%

CSC(=N)N
inactive: outcome [1] | Potency [2] | Potency [7] | Potency [3] | max response [6] 32.5%

Nc1ncnc2c1nc(Sc1ccc(Cl)cc1)n2[C@H]1OC2COP(=O)(O)O[C@@H]2C1O (stereo partly drawn)
inactive: Potency [2] | Potency [7] | Potency [3] | Potency [4] | Potency [5] | max response [6] 39.2%

O=C(O)C1CCCNC1 (stereo not drawn)
inactive: outcome [1] | Potency [2] | Potency [7] | Potency [3] | Potency [5] | max response [6] 20.9%

O=C(O)CCC(=O)N1CCCC1C(=O)O (stereo not drawn)
inactive: Potency [2] | Potency [7] | Potency [3] | Potency [4] | Potency [5] | max response [6] -8.08%

NC(=O)CNCCC(c1ccccc1)c1ccccc1
inactive: outcome [1] | Potency [2] | Potency [3] | Potency [4] | Potency [5]

Cn1ccnc1
inactive: outcome [1] | Potency [2] | Potency [7] | Potency [3] | Potency [5] | max response [6] 14.7%

O=[N+]([O-])c1cccc2cn[nH]c12
inactive: outcome [1] | Potency [2] | Potency [7] | Potency [3] | Potency [4] | max response [6] 8.31%

CCCCCCC(=O)OC1CC(C)(C)NC(C)(C)C1
inactive: outcome [1] | Potency [2] | Potency [7] | Potency [3] | Potency [5] | max response [6] -4.67%

CC(C)C[C@H](NC(=O)[C@H](O)[C@H](N)Cc1ccccc1)C(=O)O
inactive: outcome [1] | Potency [2] | Potency [7] | Potency [3] | Potency [5] | max response [6] 2.38%

NC(N)=[N+]1CCc2ccccc2C1
inactive: Potency [2] | Potency [7] | Potency [3] | Potency [4] | Potency [5] | max response [6] -3.89%

NC(N)=NC(N)=Nc1ccccc1
inactive: Potency [2] | Potency [7] | Potency [3] | Potency [4] | Potency [5] | max response [6] 28.5%

CN(C)CCC(c1ccc(Br)cc1)c1ccccn1 (stereo not drawn)
inactive: Potency [3] | Potency [4] | Potency [5] | max response [6] 11.9%

CC(=O)SC1CC2=CC(=O)CC[C@]2(C)C2CC[C@@]3(C)C(CC[C@@]34CCC(=O)O4)C12 (stereo partly drawn)
inactive: outcome [1] | Potency [3] | Potency [4] | max response [6] 7.64%

NC[C@@H]1O[C@H](c2ccccc2)Cc2c1ccc(O)c2O
inactive: outcome [1] | Potency [2] | Potency [3] | Potency [4] | Potency [5]

CCCCCCCC/C=C\CCCCCCCC(=O)NCCc1ccc(O)c(O)c1
inactive: Potency [3] | Potency [5] | max response [6] 7.46%

CC[N+](CC)(CC)CC(=O)Nc1c(C)cccc1C
inactive: outcome [1] | Potency [2] | Potency [7] | Potency [3] | Potency [5] | max response [6] 14.2%

COc1ccc2c(c1)c(CC(=O)O)c(C)n2Cc1ccc(Cl)cc1
inactive: outcome [1] | Potency [7] | Potency [3] | Potency [4] | Potency [5] | max response [6] -11.4%

CC(C)NC[C@H](O)COc1cccc2ccccc12
inactive: Potency [2] | Potency [7] | Potency [3] | Potency [4] | Potency [5]

Nc1nc2ccc(Cl)cc2c2nc(-c3ccco3)nn12
inactive: outcome [1] | Potency [2] | Potency [7] | Potency [3] | Potency [5] | max response [6] -3.79%

CCN(CC)CCOC(=O)c1cc(Cl)c(N)cc1OC
inactive: Potency [2] | Potency [7] | Potency [3] | Potency [4] | Potency [5] | max response [6] 40.4%

C=C1C[C@@]23CC[C@H]4[C@@](C)(CCC[C@@]4(C)C(=O)OC4OC(CO)C(O)C(O)C4O)[C@@H]2CC[C@]1(OC1OC(CO)C(O)C(O)C1OC1OC(CO)C(O)C(O)C1O)C3 (stereo partly drawn)
inactive: Potency [2] | Potency [7] | Potency [3] | Potency [4] | Potency [5]
